About 79,000 compounds went through this panel and 15% of them were active in at least one assay; those are over-represented in the sample as a whole. A number with no mark means an inactive call. Cut-off read from the data, not from the text of the source: active = growth inhibition above about 70%; inactive = the rest. Where a SMILES comes first, the peptide text is derived from it. [ ]: non-standard residue; d: D form. pGlu = O=C1CC[CH](C(=O)O)N1
Test: NCI Yeast Anticancer Drug Screen. Data for the mec2-1 strain (AID 157)
Conditions: S. cerevisiae mec2-1 strain, at 50.0 µM, active compounds read high
Summary of the method: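 Cells of the genetically defined mec2-1 yeast strain are incubated with test compound. Inhibition of growth is calculated against vehicle-treated controls.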

SMILES | growth inhibition [%]
N/N=C(/c1ccc(Cl)cc1)N1CCOCC1 | 1.1
CCN(CC)CN1C(=O)C2C3C=CC(C2C1=O)C1C2C(=O)N(CN(CC)CC)C(=O)C2C31 (stereo not given) | -25.6
Cc1ccc(C)c(NC(=O)CCC(=O)C(C#N)c2nc3ccccc3s2)c1 (stereo not given) | -3.3
CCOC(=O)C(NC(N)=O)C(=O)OCC | 15
CC(NC(=O)C(Cc1cnc[nH]1)NC(=O)C1CCC(=O)N1)C(N)=O (stereo not drawn) ([pGlu]-His-Ala-NH2; configuration not given here) | -75
CC(=O)Nc1c(C)cccc1[N+](=O)[O-] | -14.2
CCCC(C)C1(CCC)C(=O)N=C(N)N=C1N (stereo not given) | 7.75
CC(=O)C1=C(O)C(Cc2ccccc2)NC1=O (stereo not given) | -0.2
CC(=O)OC1CCC2C(C)(CCC3C2(C)CCC2(C)C4CC(C)(C)CCC4(C)CCC32C)C1C (stereo not given) | -6.25
COC(=O)c1ccccc1C(=O)c1ccccc1 | 9.2
COc1c2c(cc3c(CCc4ccccc4)cc(=O)oc13)CCC(C)(C)O2 | -22.8
CCOC(=O)C(=O)N1Cc2cc3c(cc2C2CC(O)C(O)CC21)OCO3 (stereo not given) | -3.9
OC1=CC(C2CCCCC2)CC(O)=C1 (stereo not given) | -0.65
c1ccc(-c2csc3[n+]2CCN3)cc1 | 13.9
NNC(=O)CNC(=O)c1ccccc1 | -14.6
CCOC(=O)CC1(C)c2nc(NC(C)=O)sc2Cc2sc(NC(C)=O)nc21 | -8.9
CON(C)c1nc(N(C)C)nc(N(C)C)n1 | 11.6
Nc1cc2[nH]cnc2c(=O)[nH]1 | 21.9
COCCNc1cncc(C(N)=O)c1 | 6.9
Nc1nc(N)[n+]([O-])c(N)c1NCO | 2.9

SMILES | growth inhibition [%]
COc1ccc(/C=C(\C2=NC(=O)CS2)c2nc3ccccc3[nH]2)cc1 | -4.2
Cc1ccc(-c2c(C#N)c(-c3ccccc3)c(C#N)c(=O)n2NS(=O)(=O)c2ccc(C)cc2)cc1 | 28.1
CN(Nc1ccnc(=O)[nH]1)c1ccccc1 | -11.2
COc1ccc(-c2c3c([nH]c(=S)c2C#N)CCC3)cc1 | 4.5
CCOC(=O)C(C(=O)OCC)C(=O)c1cc(OC)c(OC)c(OC)c1 | 10.6
CN1C/C(=C\C=C\c2ccccc2)C(=O)/C(=C/C=C/c2ccccc2)C1 | 16.9
C=C1C(=O)O[C@H]2[C@H]1[C@@H](OC(=O)C=C(C)C)CC1=C[C@@H](C[C@@]3(C)O[C@@H]23)OC1=O | -7.55
C/C(=C/CNc1ncnc2c1ncn2CCC(=O)O)CO | 12.5
O=c1[nH]c(=O)n(C2OC(CO)C(O)C2O)cc1OCc1ccccc1 (stereo not given) | -19.8
C/C(=N/O)c1c[n+]([O-])ccn1 | -3.15
COc1ccc2oc(=N)c(C(N)=S)cc2c1 | 24.2
Cn1c(-c2ccccc2)c2c(=O)oc3ccccc3c2c1-c1ccccc1 | 8.8
O=[N+]([O-])c1ccc(C=Nc2ccccc2)cc1 | 24.1
COc1cc([N+](=O)[O-])cc2c1OC1(C=C2)Oc2ccccc2N1C (stereo not given) | -25.9
COc1ccc2nc3cc([N+](=O)[O-])ccc3c(Nc3ccc(S(=O)(=O)N=C(N)N)cc3)c2c1 | 21.8
CN(C)c1ccc(N=Nc2ccc(S(=O)(=O)O)cc2)cc1.CN(C)c1ccc(N=Nc2ccc(S(=O)(=O)O)cc2)cc1.[NH-]C1CCCCC1[NH-].[Pt+2] | 7.1
CC1c2ncnc(N)c2CN1C(=O)c1ccccc1 (stereo not given) | -6.85
CC(=O)c1cccc(C(C)=O)c1N=Cc1ccc(Cl)cc1 | -27.9
O=C(/C=C\c1ccccc1)c1ccc(-c2ccc([N+](=O)[O-])cc2)cc1 | 11.4
CC(NC(=O)OC(C)(C)C)C(=O)C(N)=O (stereo not given) | 2.7

Test: NCI Yeast Anticancer Drug Screen. Data for the sgs1 mgt1 strain (AID 161);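 note: 0% = growth of cultures given vehicle only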
Conditions: S. cerevisiae sgs1 mgt1 strain, at 50.0 µM, active compounds read high
Summary of the method: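 Genetically altered yeast, compound exposure, growth inhibition relative to vehicle.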

SMILES | growth inhibition [%]
N/N=C(/c1ccc(Cl)cc1)N1CCOCC1 | 3.8
CCN(CC)CN1C(=O)C2C3C=CC(C2C1=O)C1C2C(=O)N(CN(CC)CC)C(=O)C2C31 (stereo not given) | -27.6
Cc1ccc(C)c(NC(=O)CCC(=O)C(C#N)c2nc3ccccc3s2)c1 (stereo not given) | -5.15
CCOC(=O)C(NC(N)=O)C(=O)OCC | 0.95
CC(NC(=O)C(Cc1cnc[nH]1)NC(=O)C1CCC(=O)N1)C(N)=O (stereo not drawn) ([pGlu]-His-Ala-NH2; configuration not given here) | -17.3
CC(=O)Nc1c(C)cccc1[N+](=O)[O-] | 0
CCCC(C)C1(CCC)C(=O)N=C(N)N=C1N (stereo not given) | -3.9
CC(=O)C1=C(O)C(Cc2ccccc2)NC1=O (stereo not given) | 1.95
CC(=O)OC1CCC2C(C)(CCC3C2(C)CCC2(C)C4CC(C)(C)CCC4(C)CCC32C)C1C (stereo not given) | -11.8
COC(=O)c1ccccc1C(=O)c1ccccc1 | 3.8
COc1c2c(cc3c(CCc4ccccc4)cc(=O)oc13)CCC(C)(C)O2 | -6.5
CCOC(=O)C(=O)N1Cc2cc3c(cc2C2CC(O)C(O)CC21)OCO3 (stereo not given) | -1.1
OC1=CC(C2CCCCC2)CC(O)=C1 (stereo not given) | -4.75
c1ccc(-c2csc3[n+]2CCN3)cc1 | 12.8
NNC(=O)CNC(=O)c1ccccc1 | -10.9
CCOC(=O)CC1(C)c2nc(NC(C)=O)sc2Cc2sc(NC(C)=O)nc21 | 0.8
CON(C)c1nc(N(C)C)nc(N(C)C)n1 | -6.25
Nc1cc2[nH]cnc2c(=O)[nH]1 | 32.4
COCCNc1cncc(C(N)=O)c1 | 9.15
Nc1nc(N)[n+]([O-])c(N)c1NCO | -40

SMILES | growth inhibition [%]
COc1ccc(/C=C(\C2=NC(=O)CS2)c2nc3ccccc3[nH]2)cc1 | -20.1
Cc1ccc(-c2c(C#N)c(-c3ccccc3)c(C#N)c(=O)n2NS(=O)(=O)c2ccc(C)cc2)cc1 | 17.1
CN(Nc1ccnc(=O)[nH]1)c1ccccc1 | -11
COc1ccc(-c2c3c([nH]c(=S)c2C#N)CCC3)cc1 | 33
CCOC(=O)C(C(=O)OCC)C(=O)c1cc(OC)c(OC)c(OC)c1 | -1.35
CN1C/C(=C\C=C\c2ccccc2)C(=O)/C(=C/C=C/c2ccccc2)C1 | 14.8
C=C1C(=O)O[C@H]2[C@H]1[C@@H](OC(=O)C=C(C)C)CC1=C[C@@H](C[C@@]3(C)O[C@@H]23)OC1=O | 7.4
C/C(=C/CNc1ncnc2c1ncn2CCC(=O)O)CO | -31.7
O=c1[nH]c(=O)n(C2OC(CO)C(O)C2O)cc1OCc1ccccc1 (stereo not given) | -22.8
C/C(=N/O)c1c[n+]([O-])ccn1 | -7.9
COc1ccc2oc(=N)c(C(N)=S)cc2c1 | -3.45
Cn1c(-c2ccccc2)c2c(=O)oc3ccccc3c2c1-c1ccccc1 | 9.55
O=[N+]([O-])c1ccc(C=Nc2ccccc2)cc1 | 30.9
COc1cc([N+](=O)[O-])cc2c1OC1(C=C2)Oc2ccccc2N1C (stereo not given) | -16.3
COc1ccc2nc3cc([N+](=O)[O-])ccc3c(Nc3ccc(S(=O)(=O)N=C(N)N)cc3)c2c1 | 48.5
CN(C)c1ccc(N=Nc2ccc(S(=O)(=O)O)cc2)cc1.CN(C)c1ccc(N=Nc2ccc(S(=O)(=O)O)cc2)cc1.[NH-]C1CCCCC1[NH-].[Pt+2] | 10.3
CC1c2ncnc(N)c2CN1C(=O)c1ccccc1 (stereo not given) | -3.15
CC(=O)c1cccc(C(C)=O)c1N=Cc1ccc(Cl)cc1 | -26.4
O=C(/C=C\c1ccccc1)c1ccc(-c2ccc([N+](=O)[O-])cc2)cc1 | 9.05
CC(NC(=O)OC(C)(C)C)C(=O)C(N)=O (stereo not given) | -27.9
